Results filed as inconclusive are left out. The source made the active and inactive calls. Unless noted, the call rests on the fitted dose curve; in most records, active means well fitted curve in the direction sought with a large enough effect in the repeat runs; inconclusive means weak or mixed curves; inactive means flat fitted curve, though single readings scatter.
Experiments:
[1] = qHTS assay to test for compound auto fluorescence at 535 nm (green) in HEK293 cells (AID 720680)
[2] = qHTS assay to test for compound auto fluorescence at 460 nm (blue) in HEK293 cell free culture (AID 720681)
Summary of the method: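 Compounds were added to cell-free DMEM with 10% FBS and fluorescence read directly. The blue channel used 405 nm excitation and 460 nm emission, with triamterene as the reference fluorophore.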

[3] = qHTS assay to test for compound auto fluorescence at 535 nm (green) in HEK293 cell free culture (AID 720682)
Summary of the method: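 Each library compound, or DMSO control, is added by pintool to medium alone, comprising DMEM and 10% FBS. Emission at 535 nm following 485 nm excitation is quantified against fluorescein.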

[4] = qHTS assay to test for compound auto fluorescence at 590 nm (red) in HEK293 cell free culture (AID 720683)
Summary of the method: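 Cell-free wells of DMEM with 10% FBS received compound, and intrinsic fluorescence was read at excitation/emission 540/590 nm. Values expressed as equivalence to Rose Bengal sodium.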

[5] = qHTS assay to test for compound auto fluorescence at 590 nm (red) in HepG2 cell free culture (AID 720684)
Summary of the method: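 Auto fluorescence equivalency versus Rose Bengal sodium, red channel Ex/Em 540/590 nm; compounds in cell-free MEM/10% FBS; DMSO vehicle control.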

[6] = qHTS assay to test for compound auto fluorescence at 460 nm (blue) in HepG2 cell free culture (AID 720685)
Summary of the method: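 Cell-free plates of MEM plus 10% FBS received 23 nL compound or DMSO vehicle; blue-channel (405/460 nm) intensity scored against triamterene as reference fluorophore.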

[7] = qHTS assay to test for compound auto fluorescence at 535 nm (green) in HepG2 cell free culture (AID 720686)
[8] = qHTS assay to test for compound auto fluorescence at 460 nm (blue) in HepG2 cells (AID 720687)
Summary of the method: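 HepG2 cells in MEM with 10% FBS, attached overnight at 37 C, were exposed to compound or DMSO for 1 hr at 37 C, 5% CO2. Blue fluorescence was read at 405/460 nm, with triamterene as reference fluorophore.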

[9] = target: Glucocorticoid receptor (Homo sapiens) (UniProt P04150); assay: qHTS assay to identify small molecule agonists of the glucocorticoid receptor (GR) signaling pathway (AID 720691; active means well fitted activation curve with a large enough effect in the signal ratio in the repeat runs, not every such curve was filed as active; the % refers to the signal ratio)
Summary of the method: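 HeLa GR-bla reporter line; cells pre-incubated 4 h, compound in DMSO 18 h at 37 C; LiveBLAzer B/G FRET substrate 2 h RT; fluorescence intensity read-out.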

[10] = target: Glucocorticoid receptor (Homo sapiens) (UniProt P04150); assay: qHTS assay to identify small molecule antagonists of the glucocorticoid receptor (GR) signaling pathway (AID 720692; active means well fitted inhibition curve with a large enough effect in the signal ratio in the repeat runs, not every such curve was filed as active; the % refers to the signal ratio)
Summary of the method: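 Read-out: beta-lactamase FRET substrate fluorescence, 2 h at room temperature, in HeLa cells stably carrying a GRE-driven bla reporter. Compounds were co-incubated with 5 nM dexamethasone agonist (final) for 18 h at 37 C.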
On the % scale 0 is the no-effect control and ±100 the full control effect.

Glucocorticoid receptor (Homo sapiens), sequence (P04150 whole entry, looked up): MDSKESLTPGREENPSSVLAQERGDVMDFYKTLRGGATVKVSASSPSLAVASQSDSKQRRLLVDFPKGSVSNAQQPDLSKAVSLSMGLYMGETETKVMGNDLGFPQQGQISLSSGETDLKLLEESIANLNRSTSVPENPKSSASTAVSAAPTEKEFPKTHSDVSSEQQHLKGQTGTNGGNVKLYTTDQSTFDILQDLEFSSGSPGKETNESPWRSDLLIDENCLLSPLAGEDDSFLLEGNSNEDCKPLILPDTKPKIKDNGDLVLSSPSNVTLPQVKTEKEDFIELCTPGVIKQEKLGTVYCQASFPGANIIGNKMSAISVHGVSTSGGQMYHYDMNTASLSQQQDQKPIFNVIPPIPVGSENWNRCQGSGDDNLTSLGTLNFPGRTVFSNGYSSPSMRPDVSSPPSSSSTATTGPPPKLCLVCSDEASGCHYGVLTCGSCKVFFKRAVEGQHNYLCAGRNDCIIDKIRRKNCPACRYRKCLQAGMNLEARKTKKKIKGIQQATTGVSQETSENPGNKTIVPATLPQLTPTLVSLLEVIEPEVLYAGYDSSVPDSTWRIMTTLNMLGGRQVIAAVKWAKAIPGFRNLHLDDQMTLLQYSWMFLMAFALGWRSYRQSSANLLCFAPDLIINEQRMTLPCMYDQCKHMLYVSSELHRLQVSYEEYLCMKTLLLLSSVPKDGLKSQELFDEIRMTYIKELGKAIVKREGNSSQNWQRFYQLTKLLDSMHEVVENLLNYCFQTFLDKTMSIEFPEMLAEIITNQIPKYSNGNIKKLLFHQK

C=CCOCC(CO)(COCC=C)COCC=C
inactive: outcome [1] | outcome [2] | outcome [3] | outcome [4] | outcome [5] | outcome [6] | outcome [7] | outcome [8] | Potency [9] | outcome [10]

Cc1ccccc1C(=O)N1CC/C(=N\OS(=O)(=O)O)c2ccc(Cl)cc21
inactive: outcome [1] | outcome [2] | outcome [3] | outcome [4] | outcome [5] | outcome [6] | outcome [7] | outcome [8] | Potency [9] | outcome [10]

CCN(Cc1cccc(S(=O)(=O)O)c1)c1ccccc1
inactive: outcome [1] | outcome [2] | outcome [3] | outcome [4] | outcome [5] | outcome [6] | outcome [7] | outcome [8] | Potency [9] | outcome [10]

CN(C)CCOCCN(C)CCO
inactive: outcome [1] | outcome [2] | outcome [3] | outcome [4] | outcome [5] | outcome [6] | outcome [7] | outcome [8] | Potency [9] | outcome [10]

F[Si-2](F)(F)(F)(F)F
inactive: outcome [1] | outcome [2] | outcome [3] | outcome [4] | outcome [5] | outcome [6] | outcome [7] | outcome [8] | Potency [9] | outcome [10]

COc1cc(C=O)ccc1OC(=O)C(C)C
inactive: outcome [1] | outcome [2] | outcome [3] | outcome [4] | outcome [5] | outcome [6] | outcome [7] | outcome [8] | Potency [9] | outcome [10]

C=CCOCC(O)CCl (stereo unspecified)
inactive: outcome [1] | outcome [2] | outcome [3] | outcome [4] | outcome [5] | outcome [6] | outcome [7] | outcome [8] | Potency [9] | outcome [10]

C[C@H](CCC(=O)O)[C@H]1CC[C@H]2[C@@H]3[C@H](O)C[C@@H]4C[C@H](O)CC[C@]4(C)[C@H]3C[C@H](O)[C@]12C
inactive: outcome [1] | outcome [2] | outcome [3] | outcome [4] | outcome [5] | outcome [6] | outcome [7] | outcome [8] | Potency [9] | outcome [10]

Cc1cc(C)cc([N+](=O)[O-])c1
inactive: outcome [1] | outcome [2] | outcome [3] | outcome [4] | outcome [5] | outcome [6] | outcome [7] | outcome [8] | Potency [9] | outcome [10]

C[C@H]1O[C@H](O[C@H]2[C@H](O)[C@@H](O)[C@@H](O[C@H]3[C@H](O)[C@@H](O)[C@H](O)O[C@@H]3CO)O[C@@H]2CO)[C@H](O)[C@@H](O)[C@@H]1N[C@H]1C=C(CO)[C@@H](O)[C@H](O)[C@H]1O
inactive: outcome [1] | outcome [2] | outcome [3] | outcome [4] | outcome [5] | outcome [6] | outcome [7] | outcome [8] | outcome [10]

C[C@@H]1C[C@H]2[C@@H]3C[C@H](F)C4=CC(=O)C=C[C@]4(C)[C@@]3(F)[C@@H](O)C[C@]2(C)[C@@]1(O)C(=O)CO
inactive: fluorescence, % of fluorescein [1] 0.12% [at 18.6 µM] | fluorescence, % of fluorescent control [2] -0.0209% [at 18.6 µM] | activity change [3] 0.0847% [at 18.6 µM] | fluorescence, % of fluorescent control [4] -0.0134% [at 18.6 µM] | fluorescence, % of Rose Bengal [5] 0.414% [at 18.6 µM] | fluorescence, % of fluorescein control [7] 0.0581% [at 18.6 µM] | fluorescence, % of fluorescent control [8] -0.0249% [at 18.6 µM]

CCOc1ccc(NC(=O)OC(C)C)cc1OCC
inactive: outcome [1] | outcome [2] | outcome [3] | outcome [4] | outcome [5] | outcome [6] | outcome [7] | outcome [8] | Potency [9] | outcome [10]

COC(/C=C(\C)CCC=C(C)C)OC
inactive: outcome [1] | outcome [2] | outcome [3] | outcome [4] | outcome [5] | outcome [6] | outcome [7] | outcome [8] | Potency [9] | outcome [10]

CC(C)CCCCCCOC(=O)C1CCCCC1C(=O)OCCCCCCC(C)C (stereo unspecified)
inactive: outcome [1] | outcome [2] | outcome [3] | outcome [4] | outcome [5] | outcome [6] | outcome [7] | outcome [8] | Potency [9] | outcome [10]

OCCCCCCCl
inactive: outcome [1] | outcome [2] | outcome [3] | outcome [4] | outcome [5] | outcome [6] | outcome [7] | outcome [8] | Potency [9] | outcome [10]

C[C@H](CCC(=O)NCC(=O)O)[C@H]1CC[C@H]2[C@@H]3[C@H](O)C[C@@H]4C[C@H](O)CC[C@]4(C)[C@H]3C[C@H](O)[C@]12C
inactive: outcome [1] | outcome [2] | outcome [3] | outcome [4] | outcome [5] | outcome [6] | outcome [7] | outcome [8] | Potency [9] | outcome [10]

COc1cc([N+](=O)[O-])ccc1N
inactive: outcome [1] | outcome [2] | outcome [3] | outcome [4] | outcome [5] | outcome [6] | outcome [7] | outcome [8] | Potency [9] | outcome [10]

FC(F)(F)/C(=N\OCC1OCCO1)c1ccc(Cl)cc1
inactive: outcome [1] | outcome [2] | outcome [3] | outcome [4] | outcome [5] | outcome [6] | outcome [7] | outcome [8] | Potency [9] | outcome [10]

O=C(c1ccc2c(c1)C(=O)OC2=O)c1ccc2c(c1)C(=O)OC2=O
inactive: outcome [1] | outcome [2] | outcome [3] | outcome [4] | outcome [5] | outcome [6] | outcome [7] | outcome [8] | Potency [9] | outcome [10]

CC1(N)CCC(C(C)(C)N)CC1 (stereo unspecified)
inactive: outcome [1] | outcome [2] | outcome [3] | outcome [4] | outcome [5] | outcome [6] | outcome [7] | outcome [8] | Potency [9] | outcome [10]

N#CCCOCCOCCC#N
inactive: outcome [1] | outcome [2] | outcome [3] | outcome [4] | outcome [5] | outcome [6] | outcome [7] | outcome [8] | Potency [9] | outcome [10]

Reference: PubChem BioAssay (Tox21)
